Bioassay records deposited in PubChem by Sanford-Burnham Center for Chemical Genomics.
Compounds with a hit are over-represented: about 2.5% of the library has one in this group of screens.
iPSC survival up: enhancers of single-cell hiPSC survival, primary screen, ATPlite luminescence; 360,000 compounds, 0.044% hits; survival enhancement, % at 20 µM; 100% = ROCK inhibitor wells, 0% = DMSO; in the data active means survival enhancement above about 18%;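 further: cells exposed to compounds for 16 hours before the ATP read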
CRFBP-R2 block: antagonists of CRF-BP/CRF-R2 complex, primary screen, cell-based, HEK293, calcium dye fluorescence, uHTS | CRF-induced calcium fluorescence | 350,000 compounds, 0.59% hits | inhibition, % at 11.8 µM | AID 588475, 2011;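 active means inhibition of the ligand-induced calcium signal above about 50% at the single tested concentration, limit read from the data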
Cardio protect: cardioprotection against H2O2-induced cell death, primary screen, uHTS, H9c2 cells, ATPLite luminescence | H9c2 cardiomyocytes, H2O2 injury protection, 2 h | protection from H2O2 cell death, % at 20 µM | 360,000 compounds, 0.63% hits | AID 588492, 2011;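 active means compounds giving at least 50% protection of heart cells from peroxide-induced death in the single-dose screen, raw or plate-pattern-corrected value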
SKN-1 inh: suppressors of acrylamide-induced Pgst-4::GFP reporter in worms, primary screen, SKN-1 inhibitor project, whole organism, uHTS, GFP/RFP fluorescence ratio, strain VP596 | C. elegans VP596 Pgst-4::GFP/RFP ratio, 24 h | inhibition, % at 21.8 µM | 360,000 compounds, 0.49% hits;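 active means interference check ratio from 0.5 to 1.5 plus GFP to RFP signal ratio inhibition reaching or exceeding a fixed threshold, cut at about 30% in these data, passing the limit was not always enough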
H9c2 TAG inh: inhibitors of triacylglycerol accumulation, primary screen, cell-based, uHTS, fluorescence, H9c2; H9c2 cells, Nile Red lipid (TAG) fluorescence; cells loaded with 200 µM oleic acid; inhibition, % at 12.5 µM; 230,000 compounds, 0.66% hits;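 active means pattern-corrected inhibition of lipid staining of at least 50% with the nuclear-stain viability signal not falling by more than 50%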
CRFR2-BP ag: agonists of CRF-BP/CRF-R2 complex, primary screen, cell-based, HEK293, calcium dye fluorescence, uHTS; activation, % at 13.2 µM; 350,000 compounds, 0.46% hits; calcium dye fluorescence (FLIPR); percent of saturating CRF peptide response; CRF-binding protein / CRF receptor 2 complex (human);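 active means activation of at least 50%, plus an integration ratio under a set limit after plate pattern correction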
Hits are given with their value; n = inactive; x = no result given.

SMILES	iPSC survival up	CRFBP-R2 block	Cardio protect	SKN-1 inh	H9c2 TAG inh	CRFR2-BP ag
COc1cc(OC)cc(-c2c(Sc3ccccc3)c3cc(-c4ccc(SC)cc4)ccc3n2C)c1	n	x	x	n	x	x
Oc1c(N=Nc2nn[nH]n2)ccc2ccccc12	n	x	n	54	x	x
CCCCN(C=O)c1c(CC)nc2c(OCCOc3ccccc3)cccn12	n	x	n	n	n	x
CCOc1cc2c(cc1OCC)C(C(=O)O)C(c1cc(OC)c(OC)c(OC)c1)N(C)C2=O (stereo unspecified)	n	n	n	36	n	n
COc1ccc(C2C(C(=O)OC(C)C)=C(C)N=c3s/c(=C\c4cccs4)c(=O)n32)cc1 (stereo unspecified)	n	n	n	43	n	n
O=C(CSc1nc2ccsc2c(=O)n1Cc1ccc(C(=O)O)cc1)NCC1CCCO1 (stereo unspecified)	n	n	n	n	x	n
Cc1ccc(NC(=S)N(CCN(C)C)Cc2cc3cc(C)cc(C)c3[nH]c2=O)cc1	n	n	n	n	n	n
N#Cc1ccccc1OCC(=O)Nc1nc(-c2ccccn2)cs1	n	n	63	n	n	n
COC(=O)c1c(NC(=O)C2CC(=O)NN2Cc2ccccc2)sc(C)c1C (stereo unspecified)	n	n	n	n	x	n
CCN(CCCNC(=O)c1cn(CC)c2ccc(S(=O)(=O)N(C)C)cc2c1=O)c1cccc(C)c1	n	n	n	n	56	n
COc1ccc(-c2noc(C(=O)NCc3ccc(F)cc3)n2)cc1OC	n	60	n	n	n	n
Clc1ccc(-c2nnc(SCc3ccon3)o2)c(Cl)c1	n	n	n	37	x	n
O=C(Cn1cc(COc2ccc(-n3cccc3)cc2)nn1)NS(=O)(=O)c1ccccc1C(F)(F)F	n	x	n	n	n	x
CCCCOc1ccc(C(=O)NC)cc1	n	n	n	28	n	n
CCCN(C(=O)c1cc(Cl)nc2ccccc12)C1CCS(=O)(=O)C1 (stereo unspecified)	n	75	n	n	n	n
Cc1cc(NS(=O)(=O)c2c(C(=O)N3CCOCC3)c(C)n(C)c2C)ccc1Br	n	92.0	n	n	x	n
Cc1cccc(C(=O)NC(=S)Nc2ccccc2C(=O)O)c1	n	n	n	n	n	n
O=S(=O)(c1ccc(N2CCCC2)cc1)C(F)(F)F	n	n	n	42	x	n
C/C(=N\Nc1ccc(Cl)c(C(=O)O)c1)c1ccc(Br)s1	n	n	n	44	x	n
CC(=O)N=C1SC2CS(=O)(=O)CC2N1c1ccccc1Cl (stereo unspecified)	n	n	n	n	n	n
Cc1cc(OCC(=O)NC(C)c2ccccc2)ccc1[N+](=O)[O-] (stereo unspecified)	n	n	n	n	n	n
COc1ccc(OC)c(/C=C2/Sc3ccccc3C2=O)c1	n	n	n	n	x	197
Cc1ccc(F)c(S(=O)(=O)NC(=O)C2(C)CCN2C(=O)Cc2ccc(-c3ccccc3)cc2)c1 (stereo unspecified)	n	x	n	n	n	x
COc1ccc(OC)c(C(=O)NC(CC(N)=O)c2ccc(NCc3ccccn3)c([N+](=O)[O-])c2)c1 (stereo unspecified)	n	n	n	n	n	n
Oc1ccc(Cl)cc1CNCc1ccc(Cl)nc1	n	n	n	n	n	n
SMILES	iPSC survival up	CRFBP-R2 block	Cardio protect	SKN-1 inh	H9c2 TAG inh	CRFR2-BP ag
CC[C@H](C)C(N)c1cn([C@@H](CC(N)=O)C(=O)N2CCNCC2)nn1 (stereo partly specified)	n	n	n	n	n	n
O=C(CCn1cnc(-c2ccccc2)c1-c1ccccc1)N/N=C/c1ccccc1O	n	n	57	n	x	n
O=C1/C(=N\S(=O)(=O)c2cccs2)C([n+]2ccc(CCCc3ccccc3)cc2)=C([O-])c2ccccc21	n	n	n	n	n	n
CCN(CC)c1ccc2cc(-c3nnc(-c4ccccc4)o3)c(=O)oc2c1	n	n	n	n	n	191.7
NC(=O)c1cccc(-c2coc3c(C(=O)NCCc4ccccc4)cccc23)c1	n	x	59.8	n	n	x
CC(C)N1CCN(Cc2nc(-c3ccccc3)cs2)CC1CCO (stereo unspecified)	n	82	n	n	x	n
COc1ccccc1Nc1nc(-c2c(C)[nH]c3ccccc23)cs1	n	n	n	n	x	n
C[C@H](CO)N1C[C@H](C)[C@@H](CN(C)Cc2cccnc2)Oc2ncc(-c3cccc(C#N)c3)cc2C1=O	n	n	n	n	n	n
Cc1cc(-c2csc3nc[nH]c(=S)c23)cc(C)c1C	n	n	61	n	n	n
CCCNC(=O)c1cn(CC)c2cc(N3CCN(C(=O)c4ccco4)CC3)c(F)cc2c1=O	n	n	n	n	x	n
O=C(c1ccc(S(=O)(=O)Nc2ccccc2)cc1)N1CCCC(C(F)(F)F)C1 (stereo unspecified)	n	n	n	n	n	72.9
CCOC(=O)[C@]12CCC=C1N(Cc1ccc3c(c1)OCO3)C(=O)[C@H](CC(=O)NCc1cccs1)C2	n	x	x	n	x	x
Oc1cccc(Nc2c3ccccc3nc3ccccc23)c1	n	n	n	36	x	n
CCN(c1cccc(C)c1)S(=O)(=O)c1cn(CC(=O)OC)c2ccc([N+](=O)[O-])cc12	n	n	n	n	x	n
CC(C)(C)C1COc2ccccc2N1C(=O)c1ccccc1Cl (stereo unspecified)	n	n	n	n	x	57
Cc1nn(CC(=O)NCCc2cccs2)c(=O)c2nn(-c3ccccc3)c(C)c12	n	n	n	n	x	n
O=C(COc1ccccc1)NNC(=S)NC(=O)c1ccccc1	n	n	n	n	n	n
CC1CCN(C(=O)CSc2nc3ccccc3c(=O)[nH]2)CC1	n	n	n	n	n	n
Fc1ccc(NC(=S)NNc2ncc(C(F)(F)F)cc2Cl)c(F)c1	n	n	n	n	x	56
Cc1ccc(OCC(=O)NNC(=S)NC(=O)C(C)(C)C)c(Br)c1	n	n	n	n	n	84
O=C(Nc1ccc(F)cc1)C(CCc1ccccc1)N1CCN(c2ccncc2)CC1 (stereo unspecified)	x	x	x	n	x	x
O=C(O)C1CCCCC1C(=O)Nc1cccc(Cl)c1Cl (stereo unspecified)	n	n	n	n	n	n
COC(=O)c1cc(=O)cc(C(=O)OC)o1	n	n	n	n	n	n
CNc1ccc2ncc(-c3cccc(C(=O)N(C)C)c3)n2n1	n	x	n	n	n	x
Cc1ccc(C(=O)N/N=C\c2ccccn2)cn1	n	113.4	n	n	n	n
CCCCCCn1cnc2c(c1=O)c1nc3ccccc3nc1n2/N=C/c1ccco1	n	n	55.3	n	x	n
